# Results reported in PubChem BioAssay (NCATS).
# A number with no mark means an inactive call. Calls come from the whole dose curve.
# Assay: qHTS drug screen for cell cycle checkpoint inhibitors in PARPi-resistant BRCA-mutant ovarian cancer cell lines. (AID 1963452)
# Conditions: PEO1/OlaR viability, CellTiter-Glo luminescence, 96 h; stronger effect = lower value
# Procedure, shortened: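 PEO1, PEO4 and PEO1/OlaR ovarian cancer cells, 600 per well, exposed 96 h at 37C to a dilution series. Viability read by CellTiter-Glo luminescence, normalized to DMSO and empty wells; activity summarized as Z-AUC.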
row,Structure (SMILES),Z-AUC
1,CN(C)[C@@H]1C(=O)C(C(N)=O)=C(O)[C@@]2(O)C(=O)C3=C(O)c4c(O)cccc4[C@@](C)(O)[C@H]3[C@H](O)[C@@H]12,-0.415
2,CSCC[C@@H](NC(=O)[C@@H](Cc1ccccc1)NC(=O)CNC(=O)CNC(=O)[C@@H](N)Cc1ccc(O)cc1)C(=O)O,1.29
3,COC(=O)[C@@H](N)CCCN=C(N)N[N+](=O)[O-],-0.673
4,O=S(=O)(F)Cc1ccccc1,-0.434
5,CCc1c(C(=O)C(N)=O)c2c(OCC(=O)O)cccc2n1Cc1ccccc1,0.107
6,O=C(Oc1ccc([N+](=O)[O-])cc1)N1CCC(C(O)(c2ccc3c(c2)OCO3)c2ccc3c(c2)OCO3)CC1,0.0942
7,Cc1ccccc1-n1c(Cn2cnc3c(N)ncnc32)nc2cccc(C)c2c1=O,-0.47
8,COc1cc([C@@H]2c3cc4c(cc3[C@@H](O)C3COC(=O)C32)OCO4)cc(OC)c1O (stereo partly drawn),-0.729
9,CN(C)NC(=O)CCC(=O)O,1.04
10,C#CC1(O)CCC2C3CCC4=CC(=O)CCC4(C)C3CCC21C (stereo not drawn),0.597
11,Cc1ccccc1-n1c(Cn2ncc3c(N)ncnc32)nc2cccc(C)c2c1=O,-0.794
12,O=C(Nc1ccncc1)C(=O)c1cn(Cc2ccc(Cl)cc2)c2ccccc12,-0.51
13,CC1=C(O)C(=O)C=C2C1=CC=C1[C@@]2(C)CC[C@@]2(C)[C@@H]3C[C@](C)(C(=O)O)CC[C@]3(C)CC[C@]12C,-0.53
